# Screens from PubChem BioAssay.
# ATXN viability: reduces viability in counter-screen for ATXN expression inhibitors; Potency, µM (doses to about 56.7 µM), actives largely listed as cytotoxic; S2 cells (HEK-293 line with an ATXN2-luciferase reporter) viability, CellTiter-Fluor protease fluorescence, 24 h; hit rate 0.49% among 400,000; AID 651635; further: potency means the concentration at half of the fitted maximal effect; nearly all actives have a fitted effect of over 40% in size
# ATXN2 expr inh: ATXN2 expression inhibition. HEK-293 ATXN2-luciferase reporter, luminescence, 24 h. Potency, µM (highest dose often 57 µM), without a hit: at the top dose activity change, negative = inhibition, actives largely listed as inhibitors. hit rate 0.72% among 360,000; further: potency means the concentration at half of the fitted maximal effect; on the % scale 0 is the no-effect control and ±100 the full control effect; nearly all actives have a fitted effect of over 55% in size
#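 qHTS (up to 57 uM final) was run with 24 h compound exposure of reporter cells at 37 °C. Each well was multiplexed: SteadyGlo luminescence measured ATXN2-luciferase expression after a fluorogenic Gly-Phe-AFC viability readout (25 uM final).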
# HepG2 viability: counter-screen for TGF-b inhibitors: cytotoxicity in HepG2 cells; HepG2 CAGA-GFP viability, ATP luminescence, 18 h; Potency, µM (series often up to 46.1 µM), for inactives: top-dose activity change, negative = cytotoxicity, usual class: cytotoxic; hit rate 0.76% among 410,000; AID 588856; further: potency means the concentration at half of the fitted maximal effect
#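 HepG2 CAGA-GFP cells (1000/well, DMEM with 1% FBS) received compound, then TGF-beta at 500 pg/mL final, and were incubated 18 hours at 37 degrees C. Viability was read by CellTiter-Glo luminescence. Media-only wells were set as complete cell-killing and DMSO as no toxicity.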
# IL-1B inflam inh: inflammasome signaling inhibition, IL-1 beta readout | THP-1 LPS/ATP IL-1B secretion, AlphaLISA, 16 h; stronger effect = lower value | activity change, % at 57.5 µM | hit rate 4.7% among 360,000; in the data active means activity change below about -50%; inconclusive means mostly about -30% to -49%; further: on the % scale 0 is the no-effect control and ±100 the full control effect
#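 THP-1 cells pretreated 1 hr with compounds (up to 57.5 uM final), then stimulated with LPS (250 ng/mL final) plus ATP (1.25 mM final); secreted IL-1B measured by AlphaLISA after 16 hr, decreased signal indicating inhibition.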
# TGFb SMAD3 inh: TGF-b pathway inhibition; HepG2 CAGA-GFP TGF-b/SMAD3 reporter, GFP fluorescence, 18 h; TGF-beta stimulated, 500 pg/mL final; hit rate 1.2% among 410,000; Potency, µM (top dose mostly 46.1 µM), for the others: at the highest dose activity, negative = inhibition, most hits filed as inhibitors; further: potency means the concentration at half of the fitted maximal effect; on the % scale 0 is the no-effect control and ±100 the full control effect; nearly all actives have a fitted effect of over 65% in size
#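 Inhibition of TGF-beta-driven CAGA-GFP reporter expression in HEPG2 cells is measured by cellular GFP fluorescence after 18 h stimulation with 500 pg/mL recombinant TGF-beta in 1% FBS medium at 37 degrees C.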
# * hit, by the source's call; i = inactive; ? = inconclusive; . = no result shown; ! = a repeat was not active; [ ] = another dose, or the depositor's remark. This is a sample that favours compounds with a hit; in the whole collection about 5.7% have one here. Unless noted, the call rests on the fitted dose curve; in most records, active means well fitted curve in the direction sought with a large enough effect; inconclusive means small, poorly fitted or top-dose-only effect, or another doubt; inactive means no such curve, though single readings can be large; an effect the other way counts as inactive or inconclusive.
SMILES,ATXN viability,ATXN2 expr inh,HepG2 viability,IL-1B inflam inh,TGFb SMAD3 inh
Cc1ccc2[nH]c(=O)c(CN(Cc3ccccc3)Cc3nnnn3Cc3ccco3)cc2c1,.,.,0.0%,.,10.0%
Cc1c(C(=O)Nc2ccc(S(=O)(=O)N(C)C3CCN(C)CC3)cc2)oc2ccccc12,?,?,-46.7%,-52.3*,?
COc1cccc(/C(=N/O)C2CC2c2ccc(Cl)cc2)c1 (stereo unspecified),i,-13.2%,2.8%,-88.4*,0.0%
CCOCCCn1c(=N)c(C(=O)NCc2ccc3c(c2)OCO3)cc2c(=O)n3cccc(C)c3nc21,?,?,-25.5%,-59.9*,-0.8%
CC(=O)NC(c1ccco1)c1ccc2cccnc2c1O (stereo unspecified),i,10µM*,-14.3%,83.0,?
COc1ccccc1Nc1nc(-c2cccnc2)cs1,i,53.2%,-7.6%,-95.3*,10.4%
Cc1cc(Br)c(OCc2ccc(C(=O)N/N=C/c3ccc[nH]3)cc2)c(Br)c1,?,-62.7%,-94.9%,-61.5*,1.12µM*
CCN1CCN(c2cc(C)c3cc(NC(=O)c4cccc(C(F)(F)F)c4)ccc3n2)CC1,?,?,-46.3%,.,0.6%
CC(=O)O[C@H]1C2OC(=O)C(C)=C2[C@@H]2OC(=O)[C@]3(CCC4OC41C)OC23 (stereo partly specified),i,4.9%,-10.0%,-72.3*,23.4%
O=C(NCCSCc1ccccc1)c1ccccc1,i,3.8%,-25.6%,-29.7,?
Cc1cccc(C(=O)Nc2cccc3cccnc23)c1,i,31.0%,-22.2%,11.0,-17.1%
CC(=O)c1ccc(NS(=O)(=O)c2ccc3[nH]c(=O)[nH]c3c2)cc1,.,.,-15.5%,.,-8.3%
CCOc1ccc(-c2cc(C(=O)NCc3ccccc3Cl)c3ccccc3n2)cc1,i,13.3%,-1.2%,.,-12.7%
CCn1c(SCC(=O)Nc2ccc(OC)cc2)nc2nc3c(cc2c1=O)CCCC3,?,-22.3%,30.1%,-82.5*,-17.5%
Cc1cc(NC(=O)CS(=O)(=O)c2cn(Cc3cccc(F)c3)c3ccccc23)no1,i,-13.3%,-0.1%,-55.0*,-20.3%
Cc1cccc(OCCNc2ccc([N+](=O)[O-])cn2)c1,i,-10.5%,-25.0%,30.4,2.5%
COc1ccc2oc(=O)cc(CN3CCN(Cc4ccc(OC)c(OC)c4OC)CC3)c2c1,i,-38.1%,-39.4%,-54.0*,-17.8%
CC[C@H](C)Cc1cn([C@@H](CCCN=C(NC(=O)OC(C)(C)C)NC(=O)OC(C)(C)C)C(=O)NCCCCCCCCCCC(=O)N2CCN(C(=O)OC(C)(C)C)CC2)nn1,17.8µM*,?,-34.7%,-26.1,?
CC#CCC(C)[C@H](O)/C=C/[C@@H]1[C@H]2c3cccc(CCCC(=O)O)c3O[C@H]2C[C@H]1O (stereo partly specified),i,.,.,.,.
CCCCCCCn1c(=N)n(CC(O)c2ccco2)c2ccccc21 (stereo unspecified),i,?,22.4µM*,0.0,?
CCOC(=O)c1scc(-c2ccccc2)c1S(=O)(=O)N1CCN(c2ccccc2OC)CC1,?,-17.8%,-26.2%,.,?
CC(=O)C(Sc1nc(-c2ccccc2Cl)nc2c1c(=O)n(C)c(=O)n2C)C(=O)N(C)C (stereo unspecified),?,-14.8%,-0.8%,.,?
O=[N+]([O-])c1ccc(N2CCN(Cc3cccc([N+](=O)[O-])c3)CC2)cc1,i,?,-18.3%,-62.0*,-11.6%
Cc1ccc(OCC(=O)Nc2ccc(N3CCN(C(=O)c4ccco4)CC3)cc2)cc1C,i,-9.4%,-7.0%,-82.0*,-20.9%
Cc1ccc(CCNC(=O)c2cn(C)c3ccc(S(=O)(=O)N(C)C4CCCCC4)cc3c2=O)cc1,i,6.0%,1.5%,.,-4.5%
CCC1CN(Cc2cn[nH]c2-c2ccc(F)cc2)Cc2cc(OC)ccc2O1 (stereo unspecified),i,.,.,.,.
Cc1ccc(NC(=S)Nc2ccc(F)cc2)c(C)c1,i,.,-24.0%,-58.8*,0.6%
Cc1ccc(NC(=O)C(=O)NCCc2c[nH]c3ccccc23)c(C)c1,i,-4.4%,-26.4%,-15.3,-2.5%
Cc1ccccc1OCc1ccc(-c2nc(C#N)c(NCCCN(C)C)o2)o1,.,.,-60.0%,.,?
COc1ccc(CCC(=O)NCc2nc3cccnc3n2Cc2ccccc2)cc1,.,.,-22.6%,.,-6.0%
